Experimental data published in PubChem BioAssay.
Records with an inconclusive call do not appear. For some of these results: Potency and affinity values are given separately. Calls of active or inactive are those of the source.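 Rule for the calls, unless noted: active = at least 20% inhibition of 6-phosphogluconate dehydrogenase activity; inactive = the rest.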 Peptide text beside a SMILES is read from it.

Legend:
[1] = blockers of polyQ-driven CASP3 activation – cell-based (AID 1583); settings: polyglutamine-induced caspase-3 activation, cell assay; stronger effect = higher value;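 tested at 10 µM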
[2] = yeast 75Q aggregation reduction – 75Q-TubU reporter (AID 1593); settings: Yeast 75Q polyglutamine aggregation reporter
[3] = restoration of touch response, mutant HTT neurons – whole organism, C. elegans mechanosensory neurons, N-terminal huntingtin (AID 1599); settings: C. elegans polyQ-huntingtin mechanosensory neurons, stronger effect = higher value
[4] = blockers of cytochrome c efflux from mitochondria – biochemical, purified mitochondria (AID 1603); settings: stronger effect = lower value;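 note: mouse liver mitochondria challenged with calcium chloride; signal normalized to the plate average as 100%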
[5] = polyglutamine aggregate formation blockers (AID 1604); settings: polyglutamine-induced protein aggregation inhibition assay; stronger effect = higher value; tested at 2.5 µM
[6] = glutamate transport activators, MN-1 cells, MN-1 cell line (AID 1612); settings: MN-1 motor neuron cells, stronger effect = higher value;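 note: tested at 1 µM final; 0% = mean of DMSO vehicle wells on each plate; positive means more glutamate uptake than control and negative means less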
[7] = GFP-Q80 aggregate reduction, neuronal-like cells, cell-based, NGF-treated PC12, GFPQ80 (AID 1614); settings: PC12 NGF-treated GFP-polyQ80 inclusion reduction;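 note: lower means fewer inclusions and 0 means no inclusions at all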
[8] = 75Q-TubH aggregate inhibition, S. cerevisiae, yeast (AID 1616); settings: S. cerevisiae 75Q-TubH polyglutamine aggregation suppression; stronger effect = higher value
[9] = target: 6-phosphogluconate dehydrogenase, decarboxylating (Homo sapiens) (UniProt P52209); experiment: inhibition of human phosphogluconate dehydrogenase – biochemical, recombinant enzyme, NADPH absorbance, primary screen (AID 1159550); settings: recombinant 6PGD, NADPH absorbance 341 nm; at 10 µM; stronger effect = higher value
Sequence of 6-phosphogluconate dehydrogenase, decarboxylating (Homo sapiens) (P52209 whole entry, looked up, the tested form may be a part): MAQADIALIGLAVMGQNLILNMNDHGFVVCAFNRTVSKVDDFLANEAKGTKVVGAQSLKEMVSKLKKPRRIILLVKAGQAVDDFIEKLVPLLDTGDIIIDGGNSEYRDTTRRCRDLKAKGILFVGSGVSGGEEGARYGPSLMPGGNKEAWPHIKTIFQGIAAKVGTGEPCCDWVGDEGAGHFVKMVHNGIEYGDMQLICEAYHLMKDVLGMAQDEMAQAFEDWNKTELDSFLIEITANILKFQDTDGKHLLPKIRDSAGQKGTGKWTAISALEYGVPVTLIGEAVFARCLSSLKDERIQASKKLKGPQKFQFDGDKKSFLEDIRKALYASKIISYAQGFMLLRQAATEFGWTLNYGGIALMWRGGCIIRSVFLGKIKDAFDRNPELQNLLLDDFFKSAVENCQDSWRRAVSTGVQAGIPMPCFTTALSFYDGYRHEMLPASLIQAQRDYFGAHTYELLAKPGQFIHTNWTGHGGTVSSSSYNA

[10] = target: Mitogen-activated protein kinase 7 (Homo sapiens) (UniProt Q13164); experiment: Gal4-ERK5 driven luciferase induction – cell-based, HTS, primary screen (AID 1508626;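 active = luciferase signal above three times the same-plate solvent-only control wells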;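 note: luciferase driven by Gal4-ERK5 fusion binding five Gal4 sites before minimal TATA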); settings: HeLa Gal4-ERK5 transactivation, 18 h, at 5 µM, stronger effect = higher value
Sequence of Mitogen-activated protein kinase 7 (Homo sapiens) (Q13164 whole entry, looked up, the tested form may be a part): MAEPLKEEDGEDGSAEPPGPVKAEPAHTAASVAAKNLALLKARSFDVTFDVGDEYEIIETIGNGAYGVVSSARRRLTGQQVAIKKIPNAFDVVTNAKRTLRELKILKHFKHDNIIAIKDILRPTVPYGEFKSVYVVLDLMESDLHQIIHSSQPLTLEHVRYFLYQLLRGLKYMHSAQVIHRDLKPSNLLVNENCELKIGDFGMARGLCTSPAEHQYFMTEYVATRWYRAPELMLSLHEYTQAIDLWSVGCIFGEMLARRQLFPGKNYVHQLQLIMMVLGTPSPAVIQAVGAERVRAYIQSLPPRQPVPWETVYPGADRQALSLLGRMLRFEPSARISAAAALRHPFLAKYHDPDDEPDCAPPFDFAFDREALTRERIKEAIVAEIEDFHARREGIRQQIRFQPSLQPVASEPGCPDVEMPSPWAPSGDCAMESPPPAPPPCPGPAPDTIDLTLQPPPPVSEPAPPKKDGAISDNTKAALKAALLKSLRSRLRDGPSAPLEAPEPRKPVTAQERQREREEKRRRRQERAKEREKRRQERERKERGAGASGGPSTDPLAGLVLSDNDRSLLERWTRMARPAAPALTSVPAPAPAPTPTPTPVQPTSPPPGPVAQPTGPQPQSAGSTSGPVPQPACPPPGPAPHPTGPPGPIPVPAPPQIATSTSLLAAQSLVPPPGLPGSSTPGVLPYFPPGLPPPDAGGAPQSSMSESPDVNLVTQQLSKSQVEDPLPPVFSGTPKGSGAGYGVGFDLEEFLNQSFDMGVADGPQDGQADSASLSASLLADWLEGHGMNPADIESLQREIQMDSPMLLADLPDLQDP

[11] = P. berghei load reduction in hepatocytes – cell-based, HepG2, luciferase luminescence, HepG2 viability, primary screen (AID 624349; in the data active = parasite load remaining mostly below about 12%, no sharp cut-off; inactive = mostly above about 10%;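 note: 100% = mean of DMSO negative control wells on the same plate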); settings: P. berghei liver stage in HepG2, luciferase luminescence, concentration not given here; parasite load remaining: stronger effect = lower value; viability: measured here: HepG2 viability without parasites
[12] = target: Calcium-dependent protein kinase 1 (Plasmodium falciparum (isolate 3D7)) (UniProt P62344); experiment: PfCDPK1 kinase inhibitors, biochemical, TCAMS library (AID 1159585; cut-off not given, nearly all actives have IC50 up to about 0.98 µM;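 note: inhibitors leave more ATP so luminescence rises with inhibition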); settings: recombinant PfCDPK1, Kinase-Glo ATP depletion luminescence
Sequence of Calcium-dependent protein kinase 1 (Plasmodium falciparum (isolate 3D7)) (P62344 whole entry, looked up): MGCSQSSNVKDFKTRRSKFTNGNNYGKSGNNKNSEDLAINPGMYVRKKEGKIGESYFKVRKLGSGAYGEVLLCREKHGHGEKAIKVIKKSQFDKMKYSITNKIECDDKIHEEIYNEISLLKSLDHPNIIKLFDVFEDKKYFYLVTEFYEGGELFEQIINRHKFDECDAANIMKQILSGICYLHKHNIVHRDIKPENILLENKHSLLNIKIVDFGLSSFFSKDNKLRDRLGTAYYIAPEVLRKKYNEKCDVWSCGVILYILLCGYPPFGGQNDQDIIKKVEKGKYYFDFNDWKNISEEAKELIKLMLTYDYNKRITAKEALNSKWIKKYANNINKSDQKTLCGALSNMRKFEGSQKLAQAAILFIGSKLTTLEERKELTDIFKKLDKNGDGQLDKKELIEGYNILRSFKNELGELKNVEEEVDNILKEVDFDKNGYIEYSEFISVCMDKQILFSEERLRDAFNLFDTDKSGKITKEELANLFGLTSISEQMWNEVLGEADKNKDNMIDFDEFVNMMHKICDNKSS

[13] = target: Plasmodium falciparum protein kinase 6 (PK6, PF3D7_1337100) (UniProt Q8IDW1); experiment: PfPK6 kinase inhibitors, biochemical, TCAMS library (AID 1159586; call rule not given here); settings: recombinant PfPK6, Kinase-Glo ATP depletion luminescence
Sequence of Plasmodium falciparum protein kinase 6 (PK6, PF3D7_1337100) (Q8IDW1 1-305): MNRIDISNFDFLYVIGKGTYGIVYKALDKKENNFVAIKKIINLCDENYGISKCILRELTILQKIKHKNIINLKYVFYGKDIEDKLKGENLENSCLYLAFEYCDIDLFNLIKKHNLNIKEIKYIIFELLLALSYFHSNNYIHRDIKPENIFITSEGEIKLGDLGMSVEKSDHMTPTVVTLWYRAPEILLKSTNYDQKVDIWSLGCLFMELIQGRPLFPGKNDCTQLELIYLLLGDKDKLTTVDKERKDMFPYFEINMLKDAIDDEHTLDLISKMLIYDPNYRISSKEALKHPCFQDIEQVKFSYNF

[14] = target: Protein kinase 7 (PK7), Plasmodium falciparum 3D7 (PF3D7_0213400) (UniProt Q7YTF7); experiment: inhibition of Plasmodium PK7 catalytic activity – biochemical, TCAMS antimalarial set, Kinase-Glo luminescence (AID 1159587; call rule not given here); settings: recombinant PfPK7, Kinase-Glo ATP depletion luminescence
Sequence of Protein kinase 7 (PK7), Plasmodium falciparum 3D7 (PF3D7_0213400) (Q7YTF7 1-343): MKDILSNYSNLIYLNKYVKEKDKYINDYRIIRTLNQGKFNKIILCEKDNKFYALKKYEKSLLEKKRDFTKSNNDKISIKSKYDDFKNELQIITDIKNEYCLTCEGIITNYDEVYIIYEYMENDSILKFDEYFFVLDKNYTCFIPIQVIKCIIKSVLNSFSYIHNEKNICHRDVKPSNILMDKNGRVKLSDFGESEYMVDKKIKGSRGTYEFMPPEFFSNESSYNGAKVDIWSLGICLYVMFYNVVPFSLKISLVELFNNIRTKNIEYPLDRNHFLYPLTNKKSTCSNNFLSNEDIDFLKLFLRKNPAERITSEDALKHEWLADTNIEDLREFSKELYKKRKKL

[15] = target: Calcium-dependent protein kinase 4 (Plasmodium falciparum (isolate 3D7)) (UniProt Q8IBS5); experiment: PfCDPK4 kinase inhibitors, biochemical, TCAMS library (AID 1159588; cut-off not given, nearly all actives have IC50 up to about 0.91 µM); settings: recombinant PfCDPK4, Kinase-Glo ATP depletion luminescence
Sequence of Calcium-dependent protein kinase 4 (Plasmodium falciparum (isolate 3D7)) (Q8IBS5 whole entry, looked up): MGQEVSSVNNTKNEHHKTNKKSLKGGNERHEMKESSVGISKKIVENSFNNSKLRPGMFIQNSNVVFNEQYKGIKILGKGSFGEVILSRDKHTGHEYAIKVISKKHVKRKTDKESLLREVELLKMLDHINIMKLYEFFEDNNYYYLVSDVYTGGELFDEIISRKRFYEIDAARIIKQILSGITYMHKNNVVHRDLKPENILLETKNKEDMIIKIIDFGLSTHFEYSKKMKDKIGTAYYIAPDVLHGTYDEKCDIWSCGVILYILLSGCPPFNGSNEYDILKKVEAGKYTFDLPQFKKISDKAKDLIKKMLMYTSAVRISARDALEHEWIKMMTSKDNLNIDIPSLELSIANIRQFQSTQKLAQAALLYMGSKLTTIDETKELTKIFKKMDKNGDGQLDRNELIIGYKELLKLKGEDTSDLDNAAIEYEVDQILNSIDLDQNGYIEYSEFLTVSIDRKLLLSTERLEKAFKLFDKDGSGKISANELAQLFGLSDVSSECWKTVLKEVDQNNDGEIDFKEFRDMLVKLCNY

[16] = target: ATP-dependent translocase ABCB1 (Homo sapiens) (UniProt P08183); experiment: P-glycoprotein substrate transport blockade – cell-based (AID 377; in the data active = fluorescence slope change above about 50%); settings: MDR1-expressing cells, fluorescent substrate accumulation slope; stronger effect = higher value; concentration not given here
Sequence of ATP-dependent translocase ABCB1 (Homo sapiens) (P08183 whole entry, looked up): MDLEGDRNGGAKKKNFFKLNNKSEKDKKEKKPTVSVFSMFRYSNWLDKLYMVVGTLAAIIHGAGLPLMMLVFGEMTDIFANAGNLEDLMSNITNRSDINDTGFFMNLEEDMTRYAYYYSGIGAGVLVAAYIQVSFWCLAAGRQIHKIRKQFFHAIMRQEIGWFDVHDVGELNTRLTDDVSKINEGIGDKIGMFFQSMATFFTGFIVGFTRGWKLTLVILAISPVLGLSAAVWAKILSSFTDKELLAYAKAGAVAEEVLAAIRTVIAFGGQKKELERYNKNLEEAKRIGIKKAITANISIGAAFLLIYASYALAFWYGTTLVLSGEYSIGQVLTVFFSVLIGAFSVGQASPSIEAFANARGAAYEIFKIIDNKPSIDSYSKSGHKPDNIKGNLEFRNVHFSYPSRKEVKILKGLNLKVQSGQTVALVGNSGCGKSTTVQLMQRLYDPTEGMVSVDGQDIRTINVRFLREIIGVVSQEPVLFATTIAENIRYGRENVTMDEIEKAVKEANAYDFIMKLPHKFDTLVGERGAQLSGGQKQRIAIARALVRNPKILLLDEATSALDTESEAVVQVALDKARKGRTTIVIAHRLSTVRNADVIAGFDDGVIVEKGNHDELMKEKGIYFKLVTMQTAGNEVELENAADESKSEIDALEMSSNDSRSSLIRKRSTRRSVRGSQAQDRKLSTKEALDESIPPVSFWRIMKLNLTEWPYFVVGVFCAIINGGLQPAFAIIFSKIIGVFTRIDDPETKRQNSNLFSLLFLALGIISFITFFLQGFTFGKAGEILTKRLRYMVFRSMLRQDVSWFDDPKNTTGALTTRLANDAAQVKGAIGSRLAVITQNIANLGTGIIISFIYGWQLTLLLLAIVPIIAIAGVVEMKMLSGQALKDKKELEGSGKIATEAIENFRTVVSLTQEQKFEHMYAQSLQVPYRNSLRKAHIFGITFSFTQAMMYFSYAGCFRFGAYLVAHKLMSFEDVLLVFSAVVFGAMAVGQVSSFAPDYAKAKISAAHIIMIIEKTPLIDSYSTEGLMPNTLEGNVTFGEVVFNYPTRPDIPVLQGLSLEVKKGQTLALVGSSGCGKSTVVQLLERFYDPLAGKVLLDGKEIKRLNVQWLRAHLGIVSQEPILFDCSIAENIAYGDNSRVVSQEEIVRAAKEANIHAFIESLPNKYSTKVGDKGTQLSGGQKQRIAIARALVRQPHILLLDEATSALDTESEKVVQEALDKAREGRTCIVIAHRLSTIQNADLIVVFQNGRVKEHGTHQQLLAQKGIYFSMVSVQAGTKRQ

[17] = compounds altering viability of human ES cells (AID 493140; call rule not given here;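 note: cells exposed to compounds for four days before counting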); settings: human embryonic stem cell survival screen; stronger effect = higher value

With O=C(O)c1cc(O)ccc1O the inhibition [1] was -0.2%, the score [2] was 0.92 and the rescue above control [3] was -5.86. The cytochrome c release ratio [4] was 0.99, the inhibition of aggregation [5] was 72.2% and the glutamate uptake change [6] was -11.6%. For the same compound, the inclusion score [7] was 2, the aggregation suppression score [8] was 0.337 and the inhibition [9] was -15.2% (inactive).
CC(N)C(=O)NC(Cc1ccccc1)C(=O)O (stereo not given) showed an inhibition [1] of 17.1%, a score [2] of 1.2 and a rescue above control [3] of 1.23. The cytochrome c release ratio [4] was 1.13, the inhibition of aggregation [5] was 77.8% and the glutamate uptake change [6] was 2.41%. The inclusion score [7] was 2, the aggregation suppression score [8] was 1.4 and the inhibition [9] was 16.4% (inactive).
With N[C@H](C(=O)O)[C@@H]1CC(Cl)=NO1 the inhibition [1] was -15.5%, the score [2] was 0.51 and the rescue above control [3] was -2.47. For the same compound, the cytochrome c release ratio [4] was 0.83, the inhibition of aggregation [5] was 25.5% and the glutamate uptake change [6] was 6.6%. For the same compound, the inclusion score [7] was 1, the aggregation suppression score [8] was 0.115 and the inhibition [9] was 7.5% (inactive).
In the case of CC1(C)C2CC(=O)O[C@@]3(C)C4=CC(=O)O[C@@H](c5ccoc5)[C@]4(C)CCC3[C@@]2(C)C=C[C@H]1O (stereo not given in full), the inhibition [9] is reported as 9.39% (inactive) and the luciferase signal [10] is reported as 20 AU (inactive).
For CC(C)c1c(O)ccc2c1CCC1[C@@](C)(C=O)CCC[C@]21C (stereo not given in full), the inhibition [9] was -10.2% (inactive) and the luciferase signal [10] was 16 AU (inactive).
For NC(=O)c1ccc[n+]([C@@H]2O[C@H](COP(=O)([O-])OP(=O)(O)OC[C@H]3O[C@@H](n4cnc5c(N)ncnc54)[C@H](OP(=O)(O)O)[C@@H]3O)[C@@H](O)[C@H]2O)c1, the inhibition [1] was 19.9%, the score [2] was 1.08 and the rescue above control [3] was 9.74. The cytochrome c release ratio [4] was 0.78, the inhibition of aggregation [5] was -21.6% and the glutamate uptake change [6] was 16.5%. The inclusion score [7] was 2, the aggregation suppression score [8] was 0.975 and the parasite load remaining [11] was 169% (inactive). The viability [11] was 83.2%, the inhibition [9] was 16.2% (inactive) and the luciferase signal [10] was 32 AU (inactive).
CSCCC(NC=O)C(=O)NC(CC(C)C)C(=O)NC(Cc1ccccc1)C(=O)O (stereo not given) showed a score [2] of 1, a rescue above control [3] of 6.28 and a cytochrome c release ratio [4] of 1.31. For the same compound, the inhibition of aggregation [5] was 53.9%, the glutamate uptake change [6] was 14.5% and the inclusion score [7] was 1. For the same compound, the aggregation suppression score [8] was 1.49 and the inhibition [9] was 3.38% (inactive).
CCC(C)C(N)C(=O)N1CCCC1C(=O)NC(C(=O)O)C(C)CC (stereo not given) showed an inhibition [1] of -6.01%, a score [2] of 1.3 and a rescue above control [3] of 1.96. It also gave a cytochrome c release ratio [4] of 0.74, an inhibition of aggregation [5] of 14.9% and a glutamate uptake change [6] of 11.9%. For the same compound, the inclusion score [7] was 2, the aggregation suppression score [8] was 1.44 and the inhibition [9] was -1.23% (inactive).
With CC(=O)O[C@H]1CC[C@@]2(C)[C@H](CC[C@@H]3[C@@H]2CC[C@]2(C)[C@@H]4[C@H](C[C@@H]32)O[C@]2(CC[C@@H](C)CO2)[C@H]4C)C1 the inhibition [9] was 13.5% (inactive) and the luciferase signal [10] was 44 AU (inactive).
In the case of CC(=O)N1CCC[C@H]1C(=O)O, the inhibition [9] is reported as 11.4% (inactive) and the luciferase signal [10] is reported as 52 AU (inactive).
Compound COc1ccc(/C=C/c2cc(O)cc(O[C@@H]3O[C@H](CO)[C@@H](O)[C@H](O)[C@H]3O)c2)cc1O has an inhibition [1] of 4.89%, a score [2] of 1.27 and a rescue above control [3] of -0.21. The cytochrome c release ratio [4] was 0.78, the inhibition of aggregation [5] was 12.9% and the glutamate uptake change [6] was 4.82%. For the same compound, the inclusion score [7] was 2, the aggregation suppression score [8] was 1.41 and the inhibition [9] was -5.87% (inactive).
For C[C@H]1C(=O)CC[C@@H]2[C@]1(C)CC[C@H]1[C@@]2(C)CC[C@@]2(C)[C@@H]3CC(C)(C)CC[C@]3(C)CC[C@]12C, the inhibition [9] was 7.58% (inactive) and the luciferase signal [10] was 88 AU (inactive).
In the case of NC(N)=NCCC[C@@H](NC(=O)[C@@H](N)Cc1ccc(O)cc1)C(=O)O, the inhibition [1] is reported as -8.49%, the score [2] is reported as 1.34 and the rescue above control [3] is reported as 13.2. For the same compound, the cytochrome c release ratio [4] was 0.94, the inhibition of aggregation [5] was 77% and the glutamate uptake change [6] was 17.2%. The inclusion score [7] was 2, the aggregation suppression score [8] was 1.22 and the inhibition [9] was 7.11% (inactive).
With COC(=O)c1c(OC)cc2c(c1C)Oc1c(Cl)c(OC(C)=O)c(Cl)c(C)c1C(=O)O2 the inhibition [9] was -6.07% (inactive) and the luciferase signal [10] was 44 AU (inactive).
In the case of COC(=O)C(C)c1ccc(C(=O)c2cccs2)cc1 (stereo not given), the parasite load remaining [11] is reported as 119% (inactive), the viability [11] is reported as 76.5% and the inhibition [9] is reported as -13.2% (inactive). For the same compound, the luciferase signal [10] was 44 AU (inactive).
With NCCCCC(N)C(=O)NC(Cc1ccc(O)cc1)C(=O)NC(CCCCN)C(=O)O (stereo not drawn) (H-Lys-Tyr-Lys-OH; configuration not given here) the inhibition [1] was -30.8%, the score [2] was 3.85 and the rescue above control [3] was 16.1. For the same compound, the cytochrome c release ratio [4] was 0.94, the inhibition of aggregation [5] was 37.2% and the glutamate uptake change [6] was -3.42%. For the same compound, the inclusion score [7] was 1, the aggregation suppression score [8] was 1.25 and the inhibition [9] was 13.2% (inactive).
CCOC(=O)C(Cc1ccc(O)cc1)NC(C)=O (stereo not given) gave an inhibition [1] of -16.6%, a score [2] of 1.58 and a rescue above control [3] of 3.83. The cytochrome c release ratio [4] was 0.88, the inhibition of aggregation [5] was -1.73% and the glutamate uptake change [6] was -5.84%. The inclusion score [7] was 2, the aggregation suppression score [8] was 0.981 and the parasite load remaining [11] was 109% (inactive). The viability [11] was 69%, the inhibition [9] was -22.2% (inactive) and the luciferase signal [10] was 72 AU (inactive).
With CSCCC(NC=O)C(=O)NC(C)C(=O)O (stereo not given) the inhibition [1] was 3.66%, the score [2] was 1.03 and the rescue above control [3] was 3.86. For the same compound, the cytochrome c release ratio [4] was 1.14, the inhibition of aggregation [5] was 81.6% and the glutamate uptake change [6] was 9.47%. For the same compound, the inclusion score [7] was 2, the aggregation suppression score [8] was 1.3 and the inhibition [9] was 11.9% (inactive).
In the case of COc1c(O)cc2c(-c3ccccc3)cc(=O)oc2c1OC, the inhibition [9] is reported as -3.61% (inactive) and the luciferase signal [10] is reported as 48 AU (inactive).
For CC(=O)O[C@]1(C)CC[C@@]23C[C@@H]1C(C)(C)[C@@H]2CC[C@H]3C, the inhibition [9] was 13.3% (inactive) and the luciferase signal [10] was 56 AU (inactive).
In the case of C[C@@H]([C@H](CCCc1ccc(Cl)cc1)C(=O)N[C@H](C(=O)Nc1cccnc1)C(C)(C)C)N(O)C=O, the outcome [12] is reported as “inactive”, the outcome [13] is reported as “inactive” and the outcome [14] is reported as “inactive”. The outcome [15] was “inactive”.
With O/N=C1\CCc2cc(-c3nc(-c4ccc(OCCN5CCCCC5)cc4)[nH]c3-c3ccncc3)ccc21 the outcome [12] was “inactive”, the outcome [13] was “inactive” and the outcome [14] was “inactive”. For the same compound, the outcome [15] was “inactive”.
With COc1ccc(Nc2nc(N/N=C/c3cc(Cl)ccc3O)nc(Nc3ccccc3)n2)cc1 the outcome [12] was “inactive”, the outcome [13] was “inactive” and the outcome [14] was “inactive”. For the same compound, the outcome [15] was “inactive”.
With COc1ccc(N=[N+]([O-])c2ccccc2[N+]([O-])=Nc2ccc(OC)cc2)cc1 the outcome [12] was “inactive”, the outcome [13] was “inactive” and the outcome [14] was “inactive”. For the same compound, the outcome [15] was “inactive”.
In the case of CNC1C(O)C(OC2C(N)CC(N)C(OC3OC(CN)=CCC3N)C2O)OCC1(C)O (stereo not given), the fluorescence slope change [16] is reported as 28.9% (inactive), the survival [17] is reported as 9.33 (inactive) and the parasite load remaining [11] is reported as 81.3% (inactive). For the same compound, the viability [11] was 80.5% and the inhibition [9] was 0.544% (inactive).
